The results in this text go back to PubChem BioAssay AID1865 (National Center for Advancing Translational Sciences (NCATS), 2009).

SMILES strings stand for the structures. The campaign covered roughly 280,000 compounds. About 540 (0.19%) were called active. Roughly 2% stayed inconclusive and do not appear here. Many of the other results were omitted from the sample, so actives are more common in it than they were. Values without a mark were called inactive. Calls follow the shape of the dose curve; as a rule, active = well fitted activation curve with a large enough effect; inconclusive = small, poorly fitted or top-dose-only effect; inactive = flat fitted curve, though single readings scatter.
Potency is read from the fitted curve at half-maximal effect.

The test is described as follows: Quantitative High-Throughput Screen for Regulators of Epigenetic Control. Also: nearly all actives have a fitted effect of over 60% in size. As to GFP activation: % of control where 0% means no effect. Conditions: murine LDR cells, GFP reporter derepression, 30 h; series mostly up to 53.9 µM; GFP activation: at the top concentration. The method in brief:
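In this reporter-derepression format, murine cells bearing a silenced integrated CMV-GFP locus incubate with test compound (30 h, 37 C), then are washed and imaged; fluorescent objects of 20–120 um count as induced cells.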
As for `CCc1ccc(C2CC(=O)c3c([nH]c(C(=O)OCc4ccc(C)cc4)c3C)C2)cc1` (stereo not drawn), the “GFP activation” value is 0.291%.

`C/[N+]([O-])=C\c1ccc([N+](=O)[O-])o1`: the “GFP activation” value is 0.0128%.

In the case of `Cc1cc(C)cc(NS(=O)(=O)c2ccc(-c3cc(C)no3)s2)c1`, the “GFP activation” value is -0.833%.

In the case of `N#Cc1c(-c2ccc(F)cc2)cc(C2CC2)nc1SCC(=O)c1cccs1`, the Potency is 10 µM (active).

Regarding `CCC(C(=O)Nc1cccc(Cl)c1C)n1nc(-c2ccc(C)cc2)ccc1=O` (stereo not drawn), the “GFP activation” value is -5.49%.

For `Cc1ccccc1C(=O)Nc1sc2c(c1C(=O)N1CCC(C)CC1)CCCC2`, the “GFP activation” value was 4.81%.

In the case of `Cc1cc(C(=O)Nc2cccc(C(F)(F)F)c2)c2c(C)nn(-c3cccc(F)c3)c2n1`, the “GFP activation” value was -1.27%.

As to `CCN1/C(=C/C(=S)Nc2ccccc2)Sc2ccccc21`, the “GFP activation” value is 0.971%.

Take `CCc1ccc(NC(=O)c2nn(-c3ccc(C)cc3)c(=O)n(C)c2=O)cc1`: the “GFP activation” value is 8.47%.

Take `Cc1oc(-c2ccccc2F)nc1CN1CCC(C(=O)NCCc2ccc(Cl)cc2)CC1`: the “GFP activation” value is -1.11%.

As for `CC(C)c1ccc(NC(=O)CN(C)S(=O)(=O)c2ccc3c(c2)c(=O)n(C)c(=O)n3C)cc1`, the “GFP activation” value is -1.11%.

In the case of `COc1cccc(C(=O)NC2(C(F)(F)F)C(=O)Nc3c2c(=O)[nH]c(=O)n3-c2ccc(C)cc2)c1` (stereo not drawn), the “GFP activation” value is 0%.

For `Cc1c(Cl)cccc1NC(=O)N1CCN(C(=O)c2nsc3ccccc23)CC1`, the “GFP activation” value was 5.4%.

Regarding `COc1cc2[nH]c(=O)n(Cc3ccc(C(=O)NCc4ccc(C)cc4)cc3)c(=O)c2cc1OC`, the “GFP activation” value was 6.33%.

Regarding `CCOC(=O)c1ccc(NC(=O)CC2C(=O)N(c3ccccc3)C(=O)N2Cc2cccs2)cc1` (stereo not drawn), the “GFP activation” value is -0.348%.

In the case of `CSc1ccc(C2c3c(oc4ccccc4c3=O)C(=O)N2CCCN2CCOCC2)cc1` (stereo not drawn), the “GFP activation” value is -0.962%.

Turning to `Cc1ccc(S(=O)(=O)c2nc(-c3ccco3)oc2SCC(=O)Nc2ccc(F)cc2)cc1`, the “GFP activation” value was 11.1%.

On to `CS(=O)(=O)c1sc2nc(-c3ccccc3)cc(-c3ccccc3)c2c1N`, for which the “GFP activation” value is 1.45%.

With `O=C(Nc1ccc2nc(SCC(=O)N3CCCc4ccccc43)sc2c1)c1ccc(F)cc1`, the “GFP activation” value is -3.23%.

Turning to `Cc1ccc(NC(=O)c2ccc(CN3CC(=O)N4CCCCC4C3=O)cc2)c(Cl)c1` (stereo not drawn), the “GFP activation” value is -1.23%.

Turning to `Cc1ccc2nc(/C(C#N)=C/c3ccccc3F)[nH]c2c1`, the “GFP activation” value was -1.59%.

`CC1=NN(Cc2ccccc2)C(=O)/C1=C/c1ccc(N(C)C)cc1`: the “GFP activation” value was -0.855%.

With `COc1ccc(OC)c(NC(=O)C2CCCN(S(=O)(=O)c3ccc4c(c3)CCCC(=O)N4)C2)c1` (stereo not drawn), the “GFP activation” value was 0.833%.

`CN(C)c1nc(=Nc2cccc(Cl)c2)ss1`: the Potency is 1.12 µM (active).

`CC(=O)Nc1cccc(Oc2cc(C#N)c(C#N)cc2N2CCOCC2)c1`: the “GFP activation” value is -1.01%.

Turning to `O=C(CN1C2=NCCN2c2ccccc21)c1cccs1`, the “GFP activation” value was 0%.

As for `Cc1ccc(SCC(=O)Nc2ccc3oc(-c4ccccc4F)nc3c2)cc1`, the “GFP activation” value is 16.1%.

As for `Cc1ccc2nc(/C(C#N)=C\c3ccc(OC(=O)c4cccs4)cc3)[nH]c2c1`, the “GFP activation” value is 5.06%.

Turning to `COc1ccc(OCCCn2c(C)nc3cc(C)c(C)cc32)cc1`, the “GFP activation” value is -0.78%.

Consider `CCC(Sc1nc2n[nH]c(C)c2c(=N)n1-c1ccccc1Cl)C(=O)N(CC)CC` (stereo not drawn), for which the “GFP activation” value was 0%.

Turning to `Cc1noc2ncnc(NCc3ccccc3Cl)c12`, the “GFP activation” value was 0%.

In the case of `CC(C)(C)c1ccc(S(=O)(=O)N2CCN(C(=O)c3cc(-c4ccc(Br)cc4)n[nH]3)CC2)cc1`, the “GFP activation” value was 0%.

For the compound `COc1cc(NC(=O)Cn2nc(-c3ccc(C)c(C)c3)ccc2=O)cc(OC)c1`, the “GFP activation” value was 0%.

As to `CSc1ccccc1-c1nnc(NC(=O)c2ccc3c(c2)OCCO3)o1`, the “GFP activation” value was -1.64%.

In the case of `Cc1ccc(C)c(N2CCN(C(=O)Cn3nc(C)c4sc5ccccc5c4c3=O)CC2)c1`, the “GFP activation” value was -2.4%.

`Cc1ccc(-n2c3nc(=O)[nH]c(=O)c-3cc3c(Cl)cccc32)cc1`: the “GFP activation” value is 0.833%.

Regarding `CN(C)c1ccc(/C=C2\NC(=S)N(Cc3ccccc3)C2=O)cc1`, the Potency was 7.08 µM (active).

With `CNC(=S)NNC(=O)c1oc2nc(-c3ccccc3)cc(-c3ccco3)c2c1N`, the Potency is 15.8 µM (active).

`Cc1ccccc1-n1nnc2c(=O)oc3ccccc3c21`: the Potency is 15.8 µM (active).

Take `COc1ccc(NC(=O)c2ccc3nc(CCc4ccccc4)oc3c2)c(OC)c1`: the “GFP activation” value was 1.69%.

On to `CCN1CCN(CCNC(=O)c2ccc(/C=C3/Sc4ccccc4N(Cc4cccc(C)c4)C3=O)cc2)CC1`, for which the “GFP activation” value is 4.88%.

For `CCCC(=O)Nc1nnc(-c2ccccc2)o1`, the “GFP activation” value was 1.08%.

Take `Cc1ccc2nc(-c3ccncc3)cc(C(=O)Nc3ccc4c(c3)OCCO4)c2c1`: the “GFP activation” value is 2.23%.

For `CC(C)(C)c1ccc(C(=O)Nc2ccc3c(c2)CCCN3C(=O)c2cccs2)cc1`, the “GFP activation” value was -1.49%.

For the compound `Cc1c(Cl)cccc1NC(=O)Cn1cc(C(=O)c2cccs2)c2ccccc21`, the “GFP activation” value is 2.88%.

Turning to `Cc1ccc(-c2cc(C(=O)N/N=C/C=C/c3ccco3)c3ccccc3n2)cc1C`, the “GFP activation” value is 2.16%.

Take `CCOc1ccc(NC(=O)c2cc3c(=O)n(Cc4cccs4)ccc3nc2C)cc1`: the “GFP activation” value is 0%.

For the compound `O=C1NCC(=O)N(Cc2ccccc2)/C1=C/c1ccccc1`, the “GFP activation” value is -0.292%.

On to `CCCCCCc1cc2cc(-c3nnc(-c4ccccc4)o3)c(=O)oc2cc1O`, for which the Potency was 1.78 µM (active).

Take `COc1ccc(C(=O)Nc2cccc(C(=O)OCc3cc(=O)n4c5c(sc4n3)CCCC5)c2)cc1`: the “GFP activation” value was 3.53%.

In the case of `CCOC(=O)CC1C(=O)NCCN1C(=O)COc1ccc(Br)cc1C` (stereo not drawn), the “GFP activation” value was -3.32%.

`CCN1/C(=C/c2ccc3ccc(C)cc3[n+]2CC)Sc2ccccc21`: the Potency is 1.12 µM (active).

As to `COc1cccc(C(=O)c2sc3nc(-c4ccccc4)cc(C(F)(F)F)c3c2N)c1`, the Potency was 1.58 µM (active).

Take `COc1ccc(CNc2nc(-c3ccc(Cl)cc3)nn2S(=O)(=O)c2ccc(C)cc2)cc1`: the “GFP activation” value was 2.76%.

`Cc1ccc2nc(/C(C#N)=C/c3ccc(-c4ccc(C(=O)OC(C)C)cc4)o3)[nH]c2c1`: the Potency was 1.41 µM (active).

Consider `CN1CCN(c2oc(-c3ccc(COc4ccc(Cl)cc4)o3)nc2C#N)CC1`, for which the “GFP activation” value was 0%.

As to `CN(C)c1ccnc2sc(C(=O)c3ccccc3)c(N)c12`, the “GFP activation” value was -2.99%.

As to `CCN1C(=O)c2cccc3c(N)ccc1c23`, the “GFP activation” value is 0.901%.

For the compound `Cc1nn(C(C)C(=O)NCCc2ccccc2)c(=O)c2c1sc1ccccc12` (stereo not drawn), the “GFP activation” value was 13.4%.

`O=C(/C=C/c1ccccc1)Nc1cc(-c2nc3cc(Cl)ccc3o2)ccc1Cl`: the “GFP activation” value is 1.08%.

In the case of `CC1=C(C(=O)N2CCN(c3cccc(C(F)(F)F)c3)CC2)C2(CCCCC2)OC1=O`, the “GFP activation” value was 0%.

For the compound `Cc1c(-c2nsc(NC(=O)c3cccc(Cl)c3)n2)nnn1-c1ccccc1C(F)(F)F`, the “GFP activation” value is -3.14%.

As to `O=C(Nc1ccncc1)c1cc(-c2ccccn2)nc2ccc(Br)cc12`, the “GFP activation” value was 1.14%.

Regarding `O=C(N/N=C/C=C/c1ccco1)c1cccs1`, the Potency was 17.8 µM (active).

As to `O=C(CSc1ncc(S(=O)(=O)c2ccc(Br)cc2)c(=O)[nH]1)Nc1ccc2c(c1)OCCO2`, the “GFP activation” value was 0%.

Consider `COc1ccccc1-c1nnc(C2CCN(C(=O)c3ccc(Cl)cc3)CC2)o1`, for which the “GFP activation” value was 1.22%.

In the case of `CCn1c(/C=C/c2ccc([N+](=O)[O-])o2)nc2ccccc2c1=O`, the Potency is 3.55 µM (active).

Consider `O=C(NCc1ccc2c(c1)CCN2C(=O)c1ccccc1)c1ccccc1`, for which the “GFP activation” value is -0.465%.

Consider `Fc1ccc(Nc2nc(SCc3ccccc3Cl)nc3ccccc23)cc1`, for which the “GFP activation” value was 0%.

For `CCOC(=O)CNC(=O)c1cc2c(=O)n3cccc(C)c3nc2s1`, the “GFP activation” value was -0.885%.

With `Cc1cccc(NC(=O)CSc2nnc(CNC(=O)c3cccc(C)c3)n2-c2ccccc2)c1`, the “GFP activation” value is 0%.

As for `CCN1CCN(c2ncnc3c2cnn3-c2ccc(C)c(C)c2)CC1`, the “GFP activation” value is 0%.

In the case of `Clc1cccc(N=C2NN=C(c3ccc4c(c3)OCCO4)CS2)c1`, the “GFP activation” value is -7.25%.

Turning to `CC(=O)c1ccc(NC(=O)CCc2nc(-c3ccc(C)cc3)no2)cc1`, the “GFP activation” value is -1.54%.

In the case of `CC(=O)Nc1ccc(/C=N/NC(=O)c2cccs2)cc1`, the “GFP activation” value was 1.14%.

For the compound `CCCCCCc1ccc(O)cc1O`, the “GFP activation” value was 13.1%.

Turning to `Cc1ccc(S(=O)(=O)N(CC(=O)Nc2ccc(Cl)cc2Cl)c2ccccc2C)cc1`, the “GFP activation” value is 1.91%.

`CCCN(CCC)C(=O)Cn1c(=O)n(-c2ccc(Cl)cc2)c(=O)c2c3c(sc21)CCCCC3`: the “GFP activation” value is -0.0516%.

`CCNS(=O)(=O)c1ccc(NC(=O)CSc2nc(-c3ccco3)cc(C(F)(F)F)n2)cc1`: the “GFP activation” value was -0.962%.

With `CC(C)CCN(C(=O)Nc1ccc(Cl)c(Cl)c1)C(C)c1cccs1` (stereo not drawn), the “GFP activation” value is -0.998%.

For the compound `NNC(=O)c1oc2nc(-c3ccccc3)cc(-c3ccco3)c2c1N`, the “GFP activation” value was 0.0322%.

As for `Nc1c(C(=O)c2cccs2)sc2nsc(SCCN3CCCCC3)c12`, the Potency is 3.55 µM (active).

Regarding `CC1Cc2cc(S(=O)(=O)CCC(=O)Nc3ccc(F)c(Cl)c3)ccc2N1C(=O)C1CC1` (stereo not drawn), the “GFP activation” value is -0.364%.

As to `CCOC(=O)C(=Cc1ccccc1OC)C(=O)OCC`, the Potency is 22.4 µM (active).

Turning to `COc1ccc(-c2onc(C)c2C)cc1S(=O)(=O)NCCc1ccccc1`, the “GFP activation” value is -4.71%.

In the case of `Cc1nn(C)cc1N1C(=O)c2cccc3c(N)ccc(c23)C1=O`, the “GFP activation” value is 2.11%.

`COc1ccc(Br)cc1/C=N/n1c(C)nnc1C`: the “GFP activation” value was 4.97%.

For `Cn1cc(/C=C/c2nc3ccccc3c(=O)n2-c2cccc([N+](=O)[O-])c2)c2ccccc21`, the “GFP activation” value is 0.971%.

As for `OCc1cnc(SCc2ccc(F)cc2)n1Cc1ccc(F)cc1`, the “GFP activation” value is 0.584%.

As to `O=C(COc1ccc(Cl)cc1)N(Cc1ccco1)Cc1ccco1`, the “GFP activation” value is -1.6%.

`COc1ccc(-n2nnc(-c3nsc(NC(=O)c4ccc(C)c(C)c4)n3)c2C)cc1Cl`: the “GFP activation” value was -3.18%.

Turning to `CCc1cc2c(cc(C(=O)OC)n2Cc2nc(-c3ccc(C)cc3)oc2C)s1`, the “GFP activation” value is 2.7%.

`COc1cccc(C(=O)Nc2ccc(-c3cc(C(F)(F)F)nn3-c3ccccc3)cc2)c1`: the “GFP activation” value was 1.08%.

In the case of `O=C(Cn1nc(Cc2cccnc2)c2ccccc2c1=O)N1CCN(c2ccccc2F)CC1`, the “GFP activation” value is -5.16%.

As for `Cc1ccc(CCNC(=O)Cn2c(-c3cccs3)cc3cc(F)ccc32)cc1`, the “GFP activation” value is -1.88%.

`CCS(=O)(=O)c1ncc(N(Cc2ccc(F)cc2)Cc2ccco2)c(C(=O)Nc2cc(C)ccc2C)n1`: the “GFP activation” value was -2.39%.

In the case of `Cc1ccc2nc(-c3ccccn3)cc(C(=O)Nc3ccc4c(c3)OCO4)c2c1`, the Potency is 15.8 µM (active).

In the case of `COc1ccc(CCNC(=O)c2cn(C)c3ccc(S(=O)(=O)N(C)C4CCCCC4)cc3c2=O)cc1OC`, the “GFP activation” value was 1.22%.
